# From the supplement of paper PMC6555819
# Columns and labels:
# Assay in all cases: PBM binding z-score (relative to random genomic background probes); higher = stronger binding; sequences stand for … in GC…GCGATTGACAGCGTAGAATGAAGG
# [1] = tested on: RARb homodimer (NR concentration 270 nM)
# Summary of the method: (§1)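 The probes on custom Agilent 4×180K protein-binding microarrays were double-stranded, with 34-nt variable regions bearing direct-repeat seeds, single-nucleotide variants, half-site ablations and random human genomic background sequences. Incubation lasted 1 h with ligand-free nuclear receptor dimers in PBS pH 7.4, 2% milk, 0.02% Triton X-100, 1 mM DTT, 0.2 mg/mL BSA and 0.4 mg/ml salmon testes DNA. Antibodies against each partner (one per run) detected bound dimers, and fluorescence scans were regression-normalized. Binding z-scores take the random background probes as reference.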
# [2] = tested on: RARg:RXRa (NR concentration 270 nM, RXRa partner concentration 90 nM)
# Summary of the method: as §1
# [3] = tested on: RARg homodimer (NR concentration 270 nM)
# Summary of the method: as §1
# [4] = tested on: RXRa DBDmut IVT, anti-RXR (DBD mutation: RXRa K156A/R161A, NR concentration 90 nM)
# Summary of the method: as §1
# [5] = tested on: RXRa homodimer (NR concentration 180 nM)
# Summary of the method: as §1
# [6] = tested on: THRa:RXRa (NR concentration 90 nM, RXRa partner concentration 90 nM)
# Summary of the method: as §1
# [7] = tested on: THRa homodimer (NR concentration 90 nM)
# Summary of the method: as §1
# [8] = tested on: VDR homodimer (NR concentration 270 nM)
# Summary of the method: as §1
# [9] = tested on: VDR:RXRa (NR concentration 270 nM, RXRa partner concentration 90 nM)
# Summary of the method: as §1
Sequence,PBM binding z-score [1],PBM binding z-score [2],PBM binding z-score [3],PBM binding z-score [4],PBM binding z-score [5],PBM binding z-score [6],PBM binding z-score [7],PBM binding z-score [8],PBM binding z-score [9]
CGTCCAAGGGCAATGCTAGGTCAGTGAAAGCATT,3.04,3.71,2.64,0.887,0.71,2.98,0.346,0.429,
CGAACTAGGTCAACGGACAGTGAAAGGCGACGTA,2.82,4.11,4.8,1.34,3.39,2.36,0.45,0.394,
CTATGTAGGTTAAGGGGGTCATTCTGTTTGAAAG,3.79,4.83,3.82,2.56,5.51,3.69,2.09,4.58,
CTATGTAGGTTAAGGGGGTCATTTAGTTTGAAAG,3.86,5.19,3.66,2.54,5.85,3.83,2.03,5.81,
CGTCCAAGGTCATAGGAGGTCACTGAAGACAGAT,5.4,7.13,7.45,4.05,7.22,5.37,3.68,5.28,
CGAACTCGGTCACCAGGACAGTGAAGAGGTTGGA,1.97,2.47,3.48,0.319,1.01,1.86,0.326,0.21,
CGAACTGGGTCAAAGGACAGTGAAAGGCGACGTA,2.58,3.7,3.67,0.996,3.11,1.95,0.161,0.185,
CCTACTGGGCCAAAGGTCCTTGATTCCAATGCTC,0.379,0.102,-0.124,-0.459,0.121,-0.00931,-0.139,-0.217,
CATAGTTGGTCAAGGTCACACACGCTATAGGTAC,4.31,4.62,4.62,2.04,4.73,4.18,4.02,3.8,
CGCACTAGGTCACCAGGACAGTGAAGAGGTTGGA,3.34,4.53,5.06,1.09,3.23,3.34,2.35,1.14,
TAGCCTAAGTCATGGGCCAGTATACCACGCGAAC,0.0501,0.0528,0.13,-0.416,0.289,-0.0695,-0.257,-0.135,
CCTACTGGGCCATTCAGAGGACATTGATCATATG,0.736,0.858,0.53,-0.28,-0.174,0.676,0.238,0.541,
ATATGTAGGTTAGGGTCATTTAGAAAGTAGGGAA,3.38,3.86,2.8,2.29,5.07,4.06,3.22,3.84,
CGAACTAGGTCACCAGGACCGTGAAGAGGTTGGA,3.25,4.44,5.18,1.08,3.5,2.89,1.07,0.39,
TCGAGTAGGTTACGGGGGCAGTCAGGGATGAAGA,2.06,2.82,2.3,1,2.21,2.81,1,1.25,
TAGCCTAGGCCATGGGCCAGTATACCACGCGAAC,-0.0202,-0.148,0.285,-1.69,-0.256,-0.253,-0.645,-0.837,
TATACAGGATCAAAGGCCAGAGTACGAATGTCGA,0.878,0.959,1.02,-0.32,0.857,-0.0517,-0.472,0.376,
CCAGACAGGTGAAAGGTAACTCACTCTGGTACGC,0.88,1.34,0.948,0.0725,2.37,1.03,-0.0395,-0.0544,
ATATGTAGGTTAGAGTCATTCAGAAAGTAGGGAA,0.746,0.752,0.891,0.428,0.703,,0.254,0.387,0.295
CTATGTAGGTTAAGGTGGTCATTCAGTTTGAAAG,1.42,1.02,1.05,0.518,1.08,1.36,0.282,0.721,
ATTTGTAGGTTATCGGGTCATTCAGTTTGCGCAT,3.53,3.69,3.01,1.95,3.61,3.6,3.62,4.42,
TTACCAAGGTGAAAGGTCGTTGAAGCACGCCTTG,2.64,4.3,2,0.879,5.84,3.57,0.624,1.29,
GGTACGAGGGCAAAGTTGATAGCATCTGTCGACG,1.13,2.05,1.83,2.49,1.7,1.33,-0.0946,1.48,
CCGGGTAGGTTACGAGGGGGCATTCAGTGCGAAT,2.2,3.26,2.22,0.966,2.35,3.94,0.875,2.55,
CCGAGTAGGTTACGAGGGCGCATTCAGTGCGAAT,0.436,0.647,0.287,-0.122,0.655,0.838,-0.711,0.0173,
CCTTACGGGTCACGGTTATAGCACGGGTGGTACG,3.58,5.47,5.06,0.501,6.44,3.28,0.418,1.26,
TCGAGTAGGTTACGGGGGCATTCGGGGATGAAGA,2.34,3.52,2.38,1.85,2.92,4.01,1.63,3.83,
TCGAGTAGGTTACGCGGGCATTCAGGGATGAAGA,0.619,0.799,0.653,-0.0929,0.864,0.97,-0.444,-0.617,
TCGAGTAGGTTACGAGGGCATTCAGGGATGAAGA,1.43,1.55,1.13,0.248,1.58,3.1,0.0603,1.27,
